This is a sample that favours compounds with a hit; in the whole collection about 7.6% have one here.
MCF10A rereplic: A quantitative high throughput screen for small molecules that induce DNA re-replication in MCF 10a normal breast cells; actives 2.9% (n = 350,000); Potency, µM (doses to about 46.1 µM), without a hit: at the top dose activity, positive = re-replication, usual class: activators; MCF 10A DNA re-replication, Hoechst nuclear intensity, 48 h; AID 624296, 2012; note: potency is the fitted concentration of half-maximal effect; % of control where 0% means no effect; nearly all actives have a fitted effect of over 50% in size
KB-V1 MDR tox: qHTS assay for MDR1-selective chemotherapeutics: Primary screen using the drug-selected MDR subline cells KB-V1; Potency, µM (top dose mostly 46.1 µM), usual class: cytotoxic; actives 3.4% (n = 400,000); KB-V1 MDR cells viability, CellTiter-Glo, 72 h; AID 1347076, 2019; note: potency is the fitted concentration of half-maximal effect; % is set by controls: 0 for no effect and ±100 for the full control effect; nearly all actives have a fitted effect of over 60% in size
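Cytotoxicity via CellTiter-Glo luminescence after 72 h compound exposure at 37 degrees C. Cells: drug-selected KB-V1 line, DMEM phenol-red free plus 10% FBS. Compounds tested at multiple concentrations; normalized data fitted to concentration-effect curves.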
KB-3-1 cytotox: qHTS assay for MDR1-selective chemotherapeutics: Primary screen using the parental adenocarcinoma cell KB-3-1; actives 1.4% (n = 400,000); KB-3-1 viability, CellTiter-Glo ATP luminescence, 72 h; Potency, µM (doses to about 46.1 µM), hits mostly cytotoxic; note: potency is the fitted concentration of half-maximal effect; % is set by controls: 0 for no effect and ±100 for the full control effect; nearly all actives have a fitted effect of over 60% in size
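Luminescent ATP read-out (CellTiter-Glo) measures survival of drug-naive KB-3-1 cells after 72 h compound exposure at 37 °C. Titration series was screened from lowest to highest concentration, with DMSO vehicle plates as background controls.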
KCNH2 3.1 inh: qHTS for Inhibitors of KCHN2 3.1: Mutant qHTS; activity change, % (tested at about 1.8 µM); actives 0.95% (n = 340,000); AID 720553, 2013; U2OS KCNH2 3.1, thallium flux FluxOr; active compounds read low;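 active = maximum activity change below -70%; inconclusive = maximum activity change from -70% to -50%; inactive = maximum activity change above -50%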;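 note: thallium influx rate constant from kinetic fluorescence after stimulation buffer; % is set by controls: 0 for no effect and ±100 for the full control effect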
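Virally transduced U2OS (3.1 isoform, 4 h infection in dark at RT) → overnight 37 C → FluxOr + Red40 in HBSS/HEPES, 45 min → stimulation buffer, 2 min kinetic read → rate constant vs DMSO controls.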
hERG WT inh: qHTS for Inhibitors of KCHN2 3.1: Wildtype qHTS; Voltage-gated inwardly rectifying potassium channel KCNH2 (Homo sapiens), Q12809; U2OS, BacMam KCNH2, thallium flux FluxOr; active compounds read low; activity change, % at 1.84 µM; AID 720551, 2013; actives 0.37% (n = 340,000);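 active = maximum activity change below -70%; inconclusive = maximum activity change between -70% and -50%; inactive = maximum activity change above -50%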; note: % is set by controls: 0 for no effect and ±100 for the full control effect
Target sequence (Q12809 whole entry, looked up): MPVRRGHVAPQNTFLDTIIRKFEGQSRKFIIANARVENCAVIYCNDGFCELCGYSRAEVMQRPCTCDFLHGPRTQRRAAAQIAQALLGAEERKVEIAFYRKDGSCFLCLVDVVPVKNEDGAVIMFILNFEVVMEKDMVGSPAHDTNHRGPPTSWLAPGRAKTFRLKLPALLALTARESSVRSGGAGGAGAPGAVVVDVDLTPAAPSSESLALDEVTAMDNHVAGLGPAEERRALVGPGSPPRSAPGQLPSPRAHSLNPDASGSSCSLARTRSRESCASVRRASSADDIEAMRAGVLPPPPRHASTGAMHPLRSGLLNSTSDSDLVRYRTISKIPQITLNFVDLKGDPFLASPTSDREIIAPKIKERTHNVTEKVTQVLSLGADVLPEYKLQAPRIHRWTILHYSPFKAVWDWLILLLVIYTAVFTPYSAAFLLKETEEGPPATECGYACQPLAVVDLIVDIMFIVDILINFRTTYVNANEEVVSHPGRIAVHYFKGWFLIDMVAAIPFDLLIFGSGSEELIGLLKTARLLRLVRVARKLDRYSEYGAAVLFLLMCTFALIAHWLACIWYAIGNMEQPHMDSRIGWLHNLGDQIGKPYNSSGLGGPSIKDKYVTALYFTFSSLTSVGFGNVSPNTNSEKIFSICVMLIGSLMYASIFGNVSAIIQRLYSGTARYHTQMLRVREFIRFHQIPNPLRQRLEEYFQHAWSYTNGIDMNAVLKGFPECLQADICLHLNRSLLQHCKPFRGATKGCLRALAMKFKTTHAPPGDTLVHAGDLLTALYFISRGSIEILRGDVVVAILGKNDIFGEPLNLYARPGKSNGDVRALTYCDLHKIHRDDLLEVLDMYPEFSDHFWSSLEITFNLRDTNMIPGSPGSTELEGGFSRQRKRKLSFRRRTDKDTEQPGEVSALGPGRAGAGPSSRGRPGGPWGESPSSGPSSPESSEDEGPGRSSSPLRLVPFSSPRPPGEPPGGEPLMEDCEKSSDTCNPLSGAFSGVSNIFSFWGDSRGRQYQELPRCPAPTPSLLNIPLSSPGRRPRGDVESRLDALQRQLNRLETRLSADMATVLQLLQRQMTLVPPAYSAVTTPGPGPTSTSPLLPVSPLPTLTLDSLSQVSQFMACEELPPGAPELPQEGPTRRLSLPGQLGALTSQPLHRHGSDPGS
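U2OS cells were transduced with wild-type KCNH2 virus (2.03 x 10^8 / mL) for 4 h at room temperature, then cultured overnight at 37 C. Thallium flux was read with FluxOr dye. Rate constants were normalized to DMSO controls.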
SW480 rerep: A quantitative high throughput screen for small molecules that induce DNA re-replication in SW480 colon adenocarcinoma cells. Potency, µM (series often up to 46.1 µM), for inactives: at the top dose re-replication activation, most hits filed as activators. SW480 DNA re-replication, Hoechst DNA content imaging, 48 h. actives 1.8% (n = 340,000); note: potency is the fitted concentration of half-maximal effect; % of control where 0% means no effect; nearly all actives have a fitted effect of over 55% in size
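Cells (250 per well) received 23 nL compound or DMSO by pin tool and were kept 48 hr at 37 C, 5% CO2. Nuclei were then stained with Hoechst for 40 min and scanned for DNA content.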
Numbers without * were called inactive; i = inactive; ? = inconclusive; . = no result shown; [ ] = another dose, or the depositor's remark. Unless noted, calls come from the whole dose curve; as a rule, active = well fitted curve in the direction sought with a large enough effect; inconclusive = small, poorly fitted or top-dose-only effect, or another doubt; inactive = no such curve, though single readings can be large; an effect the other way counts as inactive or inconclusive.

SMILES | MCF10A rereplic | KB-V1 MDR tox | KB-3-1 cytotox | KCNH2 3.1 inh | hERG WT inh | SW480 rerep
Cc1[nH]c2ccc(C(=O)NCCN3CCOCC3)cc2c1C | -1.3% | i | i | -99.6* | -0.6 | ?
CCOC(=O)c1ccc(NC(=O)CCn2ccc(C)n2)cc1 | . | i | i | . | . | .
O=C(CN1CCCCCC1)NN(Cc1ccccc1)c1ccccc1 | 12.0% | i | i | -95.5* | -44.5 | 1.7%
CN1CCN(c2ccc(NC(=O)c3ccc(Br)o3)cc2)CC1 | 18.8% | i | i | 6.0 | 4.4 | 13.1%
O=C(Cn1cnc2cc([N+](=O)[O-])ccc2c1=O)Nc1ccccc1-c1ccccc1 | 3.9% | ? | i | -11.4 | 6.0 | 11.5%
C=CCN=c1scc(-c2ccc(F)cc2)n1/N=C/c1ccccn1 | ? | i | ? | 0.9 | i | 3.9%
CCc1ccc(-c2cn3c(n2)SCC3)cc1 | 21.9% | i | i | -7.1 | -1.4 | -16.8%
O=c1c2ccccc2nc2c3ccccc3c(NCCO)nn12 | 4.0% | i | i | 0.7 | -4.2 | -0.1%
CC(=O)N1c2ccc(S(=O)(=O)N3CCC(C(=O)Nc4ccc(C)cn4)CC3)cc2CC1C (stereo not drawn) | -1.0% | i | 16.4µM* | -1.5 | 6.4 | -4.4%
Clc1ncc(CN2CCN(c3ccccc3)CC2)s1 | -1.7% | i | i | -11.1 | -3.6 | -4.5%
COc1cccc(NC(=O)CN(C)C(=O)c2cccnc2Nc2cccc(C(F)(F)F)c2)c1 | 20.6µM* | ? | ? | -3.6 | -13.0 | ?
Cc1cc(C)nc(SCCCn2c(=O)[nH]c3ccccc32)n1 | 0.8% | 9.2µM* | i | 0.0 | -10.0 | -4.1%
CCn1c2ccccc2c2nc3ccccc3nc21 | 13µM* | i | i | 8.4 | -13.3 | 13.5%
O=C(Nc1ccc(C(=O)N2CCN(c3ccncc3)CC2)cc1)c1ccc(Br)o1 | . | i | ? | . | . | .
COCCNC(=O)[C@@H]1CCCN1C(=O)C1CCN(S(=O)(=O)c2ccc(C)cc2)CC1 | -0.5% | i | i | 10.3 | -1.6 | -3.2%
CCOC(=O)c1[nH]c(C)c(C(=O)c2cc(F)ccc2F)c1C | 1.16µM* | ? | 0.92µM* | 1.3 | -3.4 | 1.03µM*
COC(=O)CN1C(=O)[C@H]2[C@@H](C3CC3)N3C(=O)CN(CCO)C(=O)[C@@]3(Cc3ccccc3)[C@H]2C1=O | 7.3% | ? | i | -19.7 | -5.6 | -5.5%
COc1ccc(C2CC(c3ccccc3)=NN2C(=O)CN2CCN(Cc3ccccc3)CC2)cc1 (stereo not drawn) | -1.3%[9.22 µM] | 23.1µM* | ? | -24.8 | 10.0 | 11.0%
CN(C)CCNC(=O)c1cccc2ccc(-c3ccc(-c4ccccc4)cc3)nc12 | ? | 11.6µM* | ? | -19.3 | 14.7 | ?
O=c1[nH]c(NCCO)c(N=Cc2ccccc2)c(=O)[nH]1 | ? | i | i | -2.4 | -9.0 | 2.31µM*
CN1CCN(C2Cc3cc(F)ccc3Sc3ccc(Cl)cc32)CC1 (stereo not drawn) | 20.6µM* | i | i | -77.9* | -7.9 | ?
Cc1ccc(N(CC(N)=O)C2SC(=O)N(Cc3ccccc3)C2=O)cc1 (stereo not drawn) | 20.6µM* | i | i | -2.5 | -13.0 | ?
Cc1ccc(C(=O)N2CCN(c3cccc(C)c3C)CC2)o1 | ? | ? | 16.4µM* | 9.5 | 2.4 | 8.2%
Cc1cc(=O)[nH]c(SCCc2ccccc2)n1 | -3.0% | 11.6µM* | 16.4µM* | 9.4 | -0.6 | -3.2%
